Inhibition data for 31 compounds are collected here from ChEMBL document CHEMBL1961873, “Compounds: GSK PKIS; Assays: Nanosyn kinase panel” (2012).

“And” between values parts separate entries of the source, which are not always exact repeats. Equal values may be shown once.

Chain of Ribosomal protein S6 kinase alpha-3 (Homo sapiens) (P51812 whole entry): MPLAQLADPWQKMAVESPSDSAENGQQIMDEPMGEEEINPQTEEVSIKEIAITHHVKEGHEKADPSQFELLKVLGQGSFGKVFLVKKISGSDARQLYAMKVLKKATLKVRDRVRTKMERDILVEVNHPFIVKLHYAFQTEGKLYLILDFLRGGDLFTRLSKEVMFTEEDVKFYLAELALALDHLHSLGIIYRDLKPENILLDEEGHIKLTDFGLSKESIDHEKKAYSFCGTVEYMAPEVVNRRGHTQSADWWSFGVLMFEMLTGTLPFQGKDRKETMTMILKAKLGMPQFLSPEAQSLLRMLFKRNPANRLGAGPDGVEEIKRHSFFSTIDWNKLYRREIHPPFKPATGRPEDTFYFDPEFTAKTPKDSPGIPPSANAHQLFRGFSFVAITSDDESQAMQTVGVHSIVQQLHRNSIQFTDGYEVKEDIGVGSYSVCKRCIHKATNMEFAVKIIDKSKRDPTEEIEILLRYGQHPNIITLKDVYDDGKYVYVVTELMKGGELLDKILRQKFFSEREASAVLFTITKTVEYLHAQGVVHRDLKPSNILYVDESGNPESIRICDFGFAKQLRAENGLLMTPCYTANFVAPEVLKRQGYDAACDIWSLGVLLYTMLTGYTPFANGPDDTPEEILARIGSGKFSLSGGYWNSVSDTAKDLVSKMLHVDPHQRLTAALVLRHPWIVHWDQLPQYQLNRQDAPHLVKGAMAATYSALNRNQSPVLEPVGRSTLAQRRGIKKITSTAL

The assay concerns the target Ribosomal protein S6 kinase alpha-3 (Homo sapiens) (UniProt P51812). Particulars: at 1 µM.
For the compound `CCCNc1cccc(-n2ncc3c(N/N=C/c4ccncc4)ncnc32)c1`, the inhibition came out at 4.75%.

As for `COC(=O)Nc1nc2ccc(Oc3ccc(NC(=O)Nc4cc(C(F)(F)F)ccc4F)cc3)cc2s1`, the inhibition is 2.83%.

Regarding `N#Cc1ccc2c(-c3ccnc(NC4CC4)n3)c(-c3ccc(F)cc3)nn2c1`, the inhibition came to 0.42%.

Take `Fc1cccc(COc2ccc(Nc3ncncc3C#Cc3ccccc3)cc2Cl)c1`: the inhibition was 4.01%.

As for `NS(=O)(=O)c1cccc(N/C=C2\C(=O)Nc3ccccc32)c1`, the inhibition came out at 15.2%.

On to `COc1ccccc1-c1cc(/C=C2\C(=O)Nc3ncc(Br)cc32)cc(Br)c1O`, for which the inhibition amounted to 1.15%.

In the case of `COC(=O)Nc1nc2cc(Oc3ccc(NC(=O)Nc4ccccc4)cc3)ccc2[nH]1`, the inhibition stood at 3.56%.

Turning to `O=C(O[C@H]1CN[C@H](C#Cc2cc3ncnc(Nc4ccc5c(cnn5Cc5ccccc5)c4)c3s2)C1)N1CCOCC1`, the inhibition is 1.52%.

For `CCn1c(-c2nonc2N)nc2cncc(C(=O)NCCNC)c21`, the inhibition came out at 78.7%.

As for `Cc1cc(O)cc(C)c1/C=C/c1cncc(C(=O)OC(C)(C)C)c1`, the inhibition stood at 1.88%.

Regarding `N#Cc1cccc(Nc2ncc(-c3ccccc3)o2)c1`, the inhibition was 1.64%.

As to `CNC(=O)c1sc(-n2cnc3cc(OC)c(OC)cc32)cc1OCc1ccccc1C(F)(F)F`, the inhibition was 3.02%.

Regarding `COc1ccc2ncn(-c3cc(O[C@H](C)c4ccccc4C(F)(F)F)c(C(N)=O)s3)c2c1`, the inhibition was 6.99%.

With `COc1ccc(-c2nn3ncccc3c2-c2ccnc(Nc3ccc(F)c(F)c3)n2)cc1`, the inhibition is 7.14%.

In the case of `Cc1cc(O)cc(C)c1/C=C/c1cncc(C(N)=O)c1`, the inhibition was -0.35%.

For `Fc1ccc(Nc2nccc(-c3c(-c4ccc(C(F)(F)F)cc4)nn4ncccc34)n2)cc1F`, the inhibition is -1.74%.

Take `c1ccc(-c2n[nH]cc2-c2ccnc(-c3ccc(OCCn4ccnc4)cc3)c2)nc1`: the inhibition worked out at 3.85%.

With `COc1cc(N2CCN(C(C)C)CC2)ccc1Nc1nc(Nc2cccc(F)c2C(=O)O)c2cc[nH]c2n1`, the inhibition worked out at 11.6%.

Take `CS(=O)(=O)Nc1ccc(-c2cc(-c3ccccc3)cc(C(N)=O)c2N)cc1`: the inhibition was 0.45%.

For the compound `Nc1ncnc2occ(-c3ccc(NC(=O)Nc4cc(C(F)(F)F)ccc4F)cc3)c12`, the inhibition is 22.5% and 15.8%.

Take `COc1cc2c(cc1Nc1nc(Nc3cccc(F)c3C(N)=O)c3cc[nH]c3n1)N(C(=O)CN1CCN(C(C)C)CC1)CC2`: the inhibition amounted to 10.3%.

In the case of `CCS(=O)(=O)c1ccc(OC)c(Nc2ncc(-c3cccc(C(C)=O)c3)o2)c1`, the inhibition came to 3.54%.

Consider `CC(C)c1ccc(-c2cc(-c3c[nH]nc3-c3ccccn3)ccn2)cc1`, for which the inhibition worked out at 0.24%.

On to `O=C(O[C@H]1CN[C@H](C#Cc2cc3ncnc(Nc4ccc5c(ccn5Cc5cc(F)ccc5F)c4)c3s2)C1)N1CCOCC1`, for which the inhibition amounted to 0.89%.

As to `CN(c1ccc(NC(=O)NCCN2CCOCC2)cc1)c1ccnc(Nc2ccc(CS(C)(=O)=O)cc2)n1`, the inhibition stood at 2.69%.

Consider `NS(=O)(=O)c1ccc(N/N=C2\C(=O)Nc3cccc(CCc4ccncc4)c32)cc1`, for which the inhibition worked out at 2.03%.

With `CNC(=O)c1cncc(/C=C/c2ccccc2C)c1`, the inhibition is 3.84%.

On to `CN1CCC(C(=O)Nc2n[nH]c3nc(-c4ccc(O)cc4)c(Br)cc23)CC1`, for which the inhibition is 6.6% and 1.92%.

Turning to `COc1c(C(N)=O)cc(-c2ccc(Cl)cc2)cc1-c1ccc(S(N)(=O)=O)cc1`, the inhibition is 2.53%.

For the compound `CN1CCN(Cc2ccc(-c3cc4ncnc(Nc5ccc(OCc6cccc(F)c6)c(Cl)c5)c4s3)o2)CC1`, the inhibition is 4.15% and 7.1%.

Consider `NC(=O)c1ccc2c(-c3ccnc(NCCCO)n3)c(-c3ccc(F)cc3)nn2c1`, for which the inhibition came out at 1.23%.
